Experimental data published in the supplement of paper PMC9023506.
Where a name gives a salt, the structure may show the parent alone.

Tested on: Danio rerio larvae (5 dpf)
Test: optomotor response to red moving lines, difference vs DMSO (percentage points (treated minus DMSO)); higher = more of the behaviour than the DMSO vehicle control
Conditions: 10 µM; exposure time: 3 h pre-incubation + 3 h imaging
Description: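 5-dpf wild-type zebrafish larvae were imaged in 96-well plates. They were treated with 190 Tocris FDA-approved drugs at 10 µM (1 µl/ml DMSO) for 3 h before and 3 h during imaging at 28.5 °C, 48 larvae per drug. Automated image analysis gave % time moving and optomotor responses. Values are drug group mean minus DMSO vehicle mean (n=844), in percentage points, for 10 behaviours.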

| Structure (SMILES) | optomotor response to red moving lines |
| --- | --- |
| CNS(=O)(=O)Cc1ccc2[nH]cc(CCN(C)C)c2c1 [Sumatriptan succinate] | -6.18 |
| Cc1cccc(C)c1OCC(C)N (stereo not given) [Mexiletine hydrochloride] | 3.43 |
| OC(c1cc(C(F)(F)F)nc2c(C(F)(F)F)cccc12)C1CCCCN1 (stereo not given) [Mefloquine hydrochloride] | 8.36 |
| N#C[C@@H]1C[C@@H]2C[C@@H]2N1C(=O)[C@@H](N)C12CC3CC(CC(O)(C3)C1)C2 [Saxagliptin hydrochloride] | -1.45 |
| CCCC1O[C@@H]2C[C@H]3[C@@H]4CCC5=CC(=O)C=C[C@]5(C)[C@H]4[C@@H](O)C[C@]3(C)[C@]2(C(=O)CO)O1 (stereo not given in full) [Budesonide] | 12 |
| Cc1nc(Nc2ncc(C(=O)Nc3c(C)cccc3Cl)s2)cc(N2CCN(CCO)CC2)n1 [Dasatinib] | -9.17 |
| CC(=O)O[C@H]1C(=O)[C@@]2(C)[C@H]([C@H](OC(=O)c3ccccc3)[C@]3(O)C[C@H](OC(=O)[C@H](O)[C@@H](NC(=O)c4ccccc4)c4ccccc4)C(C)=C1C3(C)C)[C@]1(OC(C)=O)CO[C@@H]1C[C@@H]2O [Taxol] | 6.51 |
| C[C@@H](O[C@H]1OCCN(Cc2n[nH]c(=O)[nH]2)[C@H]1c1ccc(F)cc1)c1cc(C(F)(F)F)cc(C(F)(F)F)c1 [Aprepitant] | -4.19 |
| NS(=O)(=O)c1cc2c(cc1Cl)NC(C1CC3C=CC1C3)NS2(=O)=O (stereo not given) [Cyclothiazide] | -6.66 |
| COc1ccc([C@@H]2Sc3ccccc3N(CCN(C)C)C(=O)[C@@H]2OC(C)=O)cc1 [Diltiazem hydrochloride] | -1.99 |
| CC[C@H](C)C(=O)O[C@H]1C[C@@H](C)C=C2C=C[C@H](C)[C@H](CC[C@@H]3C[C@@H](O)CC(=O)O3)[C@H]21 [Lovastatin] | -6.33 |
| COc1ccccc1OCC(O)CN1CCN(CC(=O)Nc2c(C)cccc2C)CC1 (stereo not given) [Ranolazine dihydrochloride] | 9.27 |
| C#C[C@]1(O)CC[C@H]2[C@@H]3CCC4=CC(=O)CC[C@@H]4[C@H]3CC[C@@]21CC [Levonorgestrel] | 4.27 |
| Nc1nc(NC2CC2)c2ncn([C@H]3C=C[C@@H](CO)C3)c2n1 [Abacavir hemisulfate] | -1.56 |
| COC(=O)C1=C(C)NC(C)=C(C(=O)OC(C)C)C1c1cccc2nonc12 (stereo not given) [Isradipine] | -7.63 |
| CO[C@H]1/C=C/O[C@@]2(C)Oc3c(C)c(O)c4c(O)c(c5c(nc6cc(C)ccn65)c4c3C2=O)NC(=O)/C(C)=C\C=C\[C@H](C)[C@H](O)[C@@H](C)[C@@H](O)[C@@H](C)[C@H](OC(C)=O)[C@@H]1C [Rifaximin] | 0.313 |
| CC(C)COCC(CN(Cc1ccccc1)c1ccccc1)N1CCCC1 (stereo not given) [Bepridil hydrochloride] | 3.6 |
| COc1ccc(-c2ccc3cc(C(=O)O)ccc3c2)cc1C12CC3CC(CC(C3)C1)C2 [Adapalene] | -12.7 |
| CN(CCOc1ccc(CC2SC(=O)NC2=O)cc1)c1ccccn1 (stereo not given) [Rosiglitazone] | -2.8 |
| O=C(O)C[C@H](O)C[C@H](O)/C=C/c1c(C2CC2)nc2ccccc2c1-c1ccc(F)cc1 [Pitavastatin calcium] | 3.56 |

| Structure (SMILES) | optomotor response to red moving lines |
| --- | --- |
| CC(C)c1nc(CN(C)C(=O)N[C@H](C(=O)N[C@@H](Cc2ccccc2)C[C@H](O)[C@H](Cc2ccccc2)NC(=O)OCc2cncs2)C(C)C)cs1 [Ritonavir] | -2.77 |
| Nc1nc(F)nc2c1ncn2[C@@H]1O[C@H](CO)[C@@H](O)[C@@H]1O [Fludarabine] | -10.8 |
| CN(CCOc1ccc(NS(C)(=O)=O)cc1)CCc1ccc(NS(C)(=O)=O)cc1 [Dofetilide] | -14.2 |
| CCC(=O)O[C@]1(C(=O)SCF)[C@H](C)C[C@H]2[C@@H]3C[C@H](F)C4=CC(=O)C=C[C@]4(C)[C@@]3(F)[C@@H](O)C[C@@]21C [Fluticasone propionate] | -12.2 |
| CN1CCN2c3ncccc3Cc3ccccc3C2C1 (stereo not given) [Mirtazapine] | -3.88 |
| Cc1ccc(NC(=O)c2ccc(CN3CCN(C)CC3)cc2)cc1Nc1nccc(-c2cccnc2)n1 [Imatinib mesylate] | -3.1 |
| OC(CNCC(O)C1CCc2cc(F)ccc2O1)C1CCc2cc(F)ccc2O1 (stereo not given) [Nebivolol hydrochloride] | -16.2 |
| COc1ccc(Cl)cc1C(=O)NCCc1ccc(S(=O)(=O)NC(=O)NC2CCCCC2)cc1 [Glibenclamide] | 10.2 |
| Nc1cc(N2CCCCC2)nc(N)[n+]1[O-] [Minoxidil] | -13.4 |
| CC(C)(C)NC(=O)[C@@H]1C[C@@H]2CCCC[C@@H]2CN1C[C@@H](O)[C@H](Cc1ccccc1)NC(=O)[C@H](CC(N)=O)NC(=O)c1ccc2ccccc2n1 [Saquinavir mesylate] | -16.6 |
| COc1cc2nc(N3CCN(C(=O)c4ccco4)CC3)nc(N)c2cc1OC [Prazosin hydrochloride] | -6.9 |
| CN[C@H]1CC[C@@H](c2ccc(Cl)c(Cl)c2)c2ccccc21 [Sertraline hydrochloride] | 21.6 |
| C=CC(=O)N1CCC[C@@H](n2nc(-c3ccc(Oc4ccccc4)cc3)c3c(N)ncnc32)C1 [Ibrutinib] | -1.62 |
| CCCc1nc2c(C)cc(-c3nc4ccccc4n3C)cc2n1Cc1ccc(-c2ccccc2C(=O)O)cc1 [Telmisartan] | -8.2 |
| Nc1nc2c(ncn2COCCO)c(=O)[nH]1 [Acyclovir] | 1.94 |
| OCc1cc(C(O)CNCCCCCCOCCCCc2ccccc2)ccc1O (stereo not given) [Salmeterol xinafoate] | 5 |
| Cc1ccc(-c2cc(C(F)(F)F)nn2-c2ccc(S(N)(=O)=O)cc2)cc1 [Celecoxib] | -3.89 |
| N[C@@H]1[C@H]2CN(c3nc4c(cc3F)c(=O)c(C(=O)O)cn4-c3ccc(F)cc3F)C[C@@H]12 [Trovafloxacin mesylate] | 4.89 |
| COc1cccc2c1C(=O)c1c(O)c3c(c(O)c1C2=O)C[C@@](O)(C(=O)CO)C[C@@H]3O[C@H]1C[C@H](N)[C@H](O)[C@H](C)O1 [Doxorubicin hydrochloride] | -1.73 |
| C#CCN[C@@H]1CCc2ccccc21 [Rasagiline mesylate] | 16.9 |
